Reference: PubChem BioAssay (Tox21)
Values joined by “and” are separate entries in the source; they are usually repeats but may differ in a detail not shown here. Equal values may be shown once. Inconclusive results are not listed. Where a call stands in place of a potency, no number is given. Where a structure was tested more than once in an assay, its records may differ in their call. Active and inactive are the calls of the source. Calls follow the shape of the dose curve; as a rule, active = well fitted activation curve with a large enough effect in the repeat runs; inconclusive = weak or mixed curves; inactive = flat fitted curve, though single readings scatter.
Potency is read from the fitted curve at half-maximal effect.

Assay: A CellTox Green Cytotoxicity Assay to monitor cytotoxicity in HepG2 cells - 16 hour (AID 1224876); also: nearly all actives have a fitted effect of over 45% in size
Conditions: CellTox Green fluorescence; series mostly up to 76.8 µM
From the text: National Center for Advancing Translational Sciences [NCATS]
NIH Chemical Genomics Center [NCGC]
U.S. Environmental Protection Agency [EPA]
National Institutes of Environmental Health Sciences [NIEHS]
National Toxicology Program [NTP]
Cell-based models are critical for drug discovery. Determining the natural cytotoxic effects resulting from test compounds is an essential research activity. A CellTox Green Cytotoxicity Assay to monitor cytotoxicity in real time of continues cell culture during 40 hours of the compound treatment was used to screen Tox21 10K library compounds in HepG2 cells. CellTox Green Cytotoxicity Assay is a nonlytic, homogeneous, biofluorescent method to measure cytotoxicity in cell culture after experimental manipulation. The assay system uses a proprietary asymmetric cyanine dye that is excluded from viable cells but preferentially stains the dead cell's DNA. […] Viable cells produce no appreciable increases in fluorescence. Therefore, the fluorescence signal produced by the binding interaction with dead cell DNA is proportional to cytotoxicity.
The mixture of HepG2 cell suspension and reagents were dispensed at 600cells/6 ul/well in 1536-well tissue culture treated black solid bottom plates using a Multidrop dispenser. After the assay plates were incubated at a 37 C/5% CO2 incubator for 5 hours, 23 nL of compounds dissolved in DMSO, positive and negative controls was transferred to the assay plate by a pintool work station. The plates were incubated at 37 C for 40 hours. The fluorescence intensity were measured at 0h, 8h, 16h, 24h, 32h and 40h time points using ViewLux plate reader during compound treatment.
In the case of C=C(C)C(=O)OCCOC(=O)C(=C)C, the Potency is reported as “inactive”.
In the case of CCCCc1oc2ccccc2c1C(=O)c1cc(I)c(OCCN(CC)CC)c(I)c1, the Potency is reported as 44 µM (active).
For CCCCC(CC)COCC1CO1 (stereo not given), the Potency was “inactive”.
In the case of Nc1ncn([C@@H]2O[C@H](CO)[C@@H](O)[C@H]2O)c(=O)n1, the Potency is reported as “inactive”.
With c1ccc2cc(Nc3ccc(Nc4ccc5ccccc5c4)cc3)ccc2c1 the Potency was “inactive”.
In the case of Clc1nc(Cl)c(Cl)c(Cl)c1Cl, the Potency is reported as “inactive”.
For O=CCCCC=O, the Potency was “inactive”.
With CCCCOCCOCCOCCO the Potency was “inactive”.
With Nc1ccc(S(=O)(=O)Nc2cnc3ccccc3n2)cc1 the Potency was “inactive”.
For COc1cccc2c1C(=O)c1c(O)c3c(c(O)c1C2=O)C[C@@](O)(C(=O)CO)C[C@@H]3O[C@H]1C[C@H](N)[C@H](O)[C@H](C)O1, the Potency was “inactive and 21.3 µM (active)”.
With Nc1ccccc1N the Potency was 56.2 µM (active) and inactive.
With O=Cc1ccccc1O the Potency was “inactive”.
With CC(C)=CCC/C(C)=C\CO the Potency was “inactive”.
In the case of CCCCC/C=C/C=C/C=O, the Potency is reported as “inactive”.
For CC(CCC(=O)O)(c1ccc(O)cc1)c1ccc(O)cc1, the Potency was “inactive”.
For Cc1ccc2c(n1)Oc1ccc(C(C)C(=O)OCC(=O)N(C)C)cc1C2 (stereo not given), the Potency was “inactive”.
In the case of CCC(C)OC(=O)c1ccc(O)cc1 (stereo not given), the Potency is reported as “inactive”.
For CCCCCCCCCCCO, the Potency was “inactive”.
In the case of Nc1ncnc2nc[nH]c12, the Potency is reported as “inactive”.
In the case of COC(=O)C1=C(C)NC(C)=C(C(=O)OCCN(C)Cc2ccccc2)C1c1cccc([N+](=O)[O-])c1 (stereo not given), the Potency is reported as “inactive”.
In the case of CCCCC(CC)COP(=O)(OCC(CC)CCCC)OCC(CC)CCCC (stereo not given), the Potency is reported as “inactive”.
In the case of COC(C)COC(C)COC(C)CO (stereo not given), the Potency is reported as “inactive”.
For C[Si](C)(C)O[Si](C)(C)C, the Potency was “inactive”.
With CC(C)OC=O the Potency was “inactive”.
For Brc1cc(Oc2cc(Br)c(Br)c(Br)c2Br)c(Br)c(Br)c1Br, the Potency was “inactive”.
For CCCCC(CC)COC(=O)c1ccc(N(C)C)cc1 (stereo not given), the Potency was “inactive”.
For CN(C)C(=N)N=C(N)N, the Potency was “inactive”.
For CN(C)CCC=C1c2ccccc2CCc2ccccc21, the Potency was 24.5 µM (active).
For c1ccc(Nc2ccccc2)cc1, the Potency was “inactive”.
For CCC(C)(O)CCCC(C)C (stereo not given), the Potency was “inactive”.
In the case of O=C(/C=C/c1ccccc1)OCc1ccccc1, the Potency is reported as “inactive”.
In the case of c1ccc2c(c1)c1cccc3ccc4cccc2c4c31, the Potency is reported as “inactive”.
With CC(C)=CCCC(C)CCO (stereo not given) the Potency was “inactive”.
In the case of Nc1ccc(Cl)cc1Cl, the Potency is reported as “inactive”.
With O=c1oc(=O)c2cc3c(=O)oc(=O)c3cc12 the Potency was “inactive”.
With COc1cc([C@@H]2c3cc4c(cc3[C@H](O)[C@H]3COC(=O)[C@H]23)OCO4)cc(OC)c1OC the Potency was “inactive”.
For S=C(NC1CCCCC1)NC1CCCCC1, the Potency was “inactive”.
For C[C@]12CCC(=O)C=C1CC[C@@H]1[C@@H]2C(=O)C[C@@]2(C)[C@H]1CC[C@]2(O)C(=O)CO, the Potency was “inactive”.
With Cc1cccc(C(=O)O)c1 the Potency was “inactive”.
In the case of Cn1cnc([N+](=O)[O-])c1Sc1ncnc2nc[nH]c12, the Potency is reported as “inactive”.
